# Calls of active or inactive are those of the source. How the source made its calls: active means hit-call score of the fitted dose curve at least 0.9, where 1 is the maximum; inactive means score below 0.9.
# Key:
# [1] = ATG_CRE_CIS: Attagene CIS-FACTORIAL HepG2 Assay for human cAMP Responsive Element (CRE) binding protein 3 (AID 2282926); settings: HepG2 CRE cis-reporter, Attagene multiplexed mRNA; actives raise or lower the signal
# In short: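 Multiplexed transcription-unit reporters transfected into HepG2; 24 h dosing; RT-PCR/capillary electrophoresis fluorescence read-out; bidirectional fit vs DMSO.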
# [2] = target: CCAAT/enhancer-binding protein beta (Homo sapiens) (UniProt P17676); test: ATG_C_EBP_CIS: Attagene CIS-FACTORIAL HepG2 Assay for human CCAAT/Enhancer Binding Protein (C/EBP) beta (AID 2282927); settings: HepG2 Attagene cis-factorial transcription factor reporter; actives raise or lower the signal
# Sequence of CCAAT/enhancer-binding protein beta (Homo sapiens) (P17676 whole entry, looked up, the tested form may be a part): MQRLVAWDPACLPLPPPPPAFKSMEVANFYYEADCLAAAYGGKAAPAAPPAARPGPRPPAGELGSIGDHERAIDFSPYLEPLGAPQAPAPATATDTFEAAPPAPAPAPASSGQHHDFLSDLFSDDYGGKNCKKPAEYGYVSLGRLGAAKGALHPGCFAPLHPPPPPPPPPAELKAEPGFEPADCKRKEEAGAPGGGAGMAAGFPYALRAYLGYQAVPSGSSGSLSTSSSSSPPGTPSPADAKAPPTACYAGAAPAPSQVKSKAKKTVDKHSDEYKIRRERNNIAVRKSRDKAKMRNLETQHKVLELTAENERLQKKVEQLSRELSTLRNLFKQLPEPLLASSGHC
# In short: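 Endogenous C/EBPb-driven reporter transcripts measured in transfected human HepG2 cells at 24 h via RT-PCR and capillary electrophoresis of labelled fragments. Activity fitted in both directions relative to DMSO baseline.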
# [3] = ATG_CMV_CIS: Attagene CIS-FACTORIAL HepG2 Assay for human CMV (Internal Marker) (AID 2282928); settings: HepG2 CMV promoter reporter, transcription factor profiling; actives raise or lower the signal;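 further: endpoint acts as a background internal control marker rather than a target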
# In short: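 HepG2 cells transiently transfected with multiple cis-regulated reporter units; 24 h compound exposure. Reporter mRNA quantified by RT-PCR, 6-FAM primer-extension labeling, HpaI digestion and capillary electrophoresis; bidirectional fitting against DMSO baseline.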
# [4] = ATG_DR4_LXR_CIS: Attagene CIS-FACTORIAL HepG2 Assay for human Liver X Receptor (LXR), DR4 submotif (AID 2282929); settings: HepG2 Attagene DR4 cis-reporter, mRNA transcription; actives raise or lower the signal
# In short: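 DR4 cis-reporter in HepG2, 24 h exposure. Detection: RT-PCR, 6-FAM labelling, CE fragment analysis. Endpoint fitted bidirectionally, DMSO = baseline.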
# [5] = target: Aryl hydrocarbon receptor (Homo sapiens) (UniProt P35869); test: ATG_Ahr_CIS: Attagene CIS-FACTORIAL HepG2 Assay for human Aryl Hydrocarbon Receptor (Ahr) (AID 2282930); settings: HepG2 AhR cis-factorial reporter transcription; actives raise or lower the signal
# Sequence of Aryl hydrocarbon receptor (Homo sapiens) (P35869 whole entry, looked up): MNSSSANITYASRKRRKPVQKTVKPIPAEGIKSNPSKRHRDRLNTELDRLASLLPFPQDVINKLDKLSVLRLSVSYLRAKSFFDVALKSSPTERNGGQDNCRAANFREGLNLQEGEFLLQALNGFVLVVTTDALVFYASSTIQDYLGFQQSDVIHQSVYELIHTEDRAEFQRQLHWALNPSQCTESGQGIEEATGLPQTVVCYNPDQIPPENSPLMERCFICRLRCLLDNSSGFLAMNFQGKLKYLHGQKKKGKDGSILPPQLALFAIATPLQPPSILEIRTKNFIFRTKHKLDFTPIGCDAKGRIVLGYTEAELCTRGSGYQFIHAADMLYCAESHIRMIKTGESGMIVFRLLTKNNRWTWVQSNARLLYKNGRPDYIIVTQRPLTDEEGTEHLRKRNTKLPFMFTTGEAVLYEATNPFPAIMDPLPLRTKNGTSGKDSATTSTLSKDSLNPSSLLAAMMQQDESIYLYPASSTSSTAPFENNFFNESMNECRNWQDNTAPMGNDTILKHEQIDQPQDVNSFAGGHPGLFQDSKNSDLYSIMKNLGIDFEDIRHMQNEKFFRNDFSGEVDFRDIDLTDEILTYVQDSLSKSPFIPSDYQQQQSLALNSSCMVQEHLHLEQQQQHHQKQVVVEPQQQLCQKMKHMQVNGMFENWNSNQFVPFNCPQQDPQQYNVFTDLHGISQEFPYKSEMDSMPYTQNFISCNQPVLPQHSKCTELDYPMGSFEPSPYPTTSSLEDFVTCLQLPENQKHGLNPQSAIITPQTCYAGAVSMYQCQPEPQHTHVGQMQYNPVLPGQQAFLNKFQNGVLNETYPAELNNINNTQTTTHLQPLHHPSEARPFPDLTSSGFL
# In short: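 Reporter mRNA levels, quantified by RT-PCR and fluorescent capillary electrophoresis, reflect endogenous AhR transcriptional activity in HepG2 cells carrying transfected cis-promoter reporter constructs. Readout at 24 h post-dose; gain or loss fitted against DMSO baseline.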
# [6] = ATG_AP_1_CIS: Attagene CIS-FACTORIAL HepG2 Assay for human Activator Protein 1 (AP-1) (AID 2282931); settings: HepG2 Attagene cis-factorial AP-1 reporter mRNA; actives raise or lower the signal
# In short: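 Cis-regulated reporter units transiently expressed in HepG2 report endogenous transcription-factor activity. Signal: reporter mRNA at 24 h, via RT-PCR and fluorescent capillary electrophoresis. Endpoint derived by bidirectional fitting, DMSO as negative control.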
# [7] = ATG_AP_2_CIS: Attagene CIS-FACTORIAL HepG2 Assay for human Activator Protein 2 (AP-2) (AID 2282932); settings: HepG2 AP-2 cis-reporter, Attagene transcription factor profiling; actives raise or lower the signal
# In short: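 Step one: transient transfection of HepG2 with reporter transcription units. Step two: 24 h chemical exposure. Step three: RNA extraction, RT-PCR, labelled fragment analysis by capillary electrophoresis; DMSO serves as baseline.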
# [8] = ATG_BRE_CIS: Attagene CIS-FACTORIAL HepG2 Assay for human Bone Morphogenetic Protein (BMP) Response Element (BRE) (AID 2282933); settings: HepG2 BMP response element reporter, Attagene transcription factor profiling; actives raise or lower the signal
# In short: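 Gain- or loss-of-signal was derived by bidirectional fitting against DMSO controls. The signal came from reporter mRNA, measured by RT-PCR and capillary electrophoresis, in HepG2 cells transiently carrying multiple reporter units and dosed for 24 h.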
# [9] = target: Transcription factor E2F1 (Homo sapiens) (UniProt Q01094); test: ATG_E2F_CIS: Attagene CIS-FACTORIAL HepG2 Assay for human E2F Transcription Factor 1 (AID 2282935); settings: HepG2 Attagene cis-reporter, E2F reporter RNA transcripts; actives raise or lower the signal
# Sequence of Transcription factor E2F1 (Homo sapiens) (Q01094 whole entry, looked up): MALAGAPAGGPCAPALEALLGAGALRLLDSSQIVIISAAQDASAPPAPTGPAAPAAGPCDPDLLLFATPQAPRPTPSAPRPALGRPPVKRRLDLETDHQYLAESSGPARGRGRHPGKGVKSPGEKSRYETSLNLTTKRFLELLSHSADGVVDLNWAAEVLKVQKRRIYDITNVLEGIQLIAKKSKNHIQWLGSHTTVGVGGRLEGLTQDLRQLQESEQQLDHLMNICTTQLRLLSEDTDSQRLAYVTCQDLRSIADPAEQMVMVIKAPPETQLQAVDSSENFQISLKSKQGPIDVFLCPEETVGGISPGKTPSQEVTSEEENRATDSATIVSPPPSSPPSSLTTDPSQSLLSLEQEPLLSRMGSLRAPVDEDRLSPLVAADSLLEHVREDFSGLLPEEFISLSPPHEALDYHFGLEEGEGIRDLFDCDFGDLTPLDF
# In short: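 Total RNA from 24 h-treated, reporter-transfected HepG2 cells undergoes DNase I treatment, oligo(dT) reverse transcription, PCR and 6-FAM primer extension before capillary electrophoresis.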
# [10] = ATG_E_Box_CIS: Attagene CIS-FACTORIAL HepG2 Assay for human Enhancer Box (E-box) (AID 2282936); settings: HepG2 E-box cis-reporter transcription, actives raise or lower the signal
# In short: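 DMSO served as negative control and baseline for bidirectional fitting. Human hepatoma HepG2 cells, transiently transfected with cis-reporter constructs, were dosed 24 h; reporter mRNA read by RT-PCR and capillary electrophoresis.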
# [11] = ATG_M_61_CIS: Attagene CIS-FACTORIAL HepG2 Assay for M61 Transcription Factor (Internal Marker) (AID 2282937); settings: HepG2 Attagene CIS-FACTORIAL M61 internal marker reporter; actives raise or lower the signal
# In short: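 Background-control endpoint: HepG2 cells with cis-regulated reporter constructs, 24 h exposure, reporter mRNA detected via fluorescent primer extension and capillary electrophoresis; values from bidirectional fitting with DMSO baseline.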
# [12] = ATG_EGR_CIS: Attagene CIS-FACTORIAL HepG2 Assay for human Early Growth Response 1 (EGR1) (AID 2282938); settings: HepG2 Attagene CIS-FACTORIAL EGR reporter mRNA; actives raise or lower the signal
# In short: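 Endpoint derived by bidirectional fitting versus DMSO vehicle. Method: cis-promoter reporter units transfected into HepG2, 24 h dosing, RNA isolation, RT-PCR with 6-FAM primer extension and HpaI digestion, then capillary electrophoresis fluorescence detection.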
# [13] = ATG_M_19_CIS: Attagene CIS-FACTORIAL HepG2 Assay for M19 Transcription Factor (Internal Marker) (AID 2282939); settings: HepG2 Attagene CIS-FACTORIAL M19 internal marker reporter; actives raise or lower the signal
# In short: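 Following a 24 h exposure, RNA from transfected HepG2 cells was reverse-transcribed, PCR-amplified with reporter-specific primers, end-labelled with 6-FAM and HpaI-digested before capillary separation. Values represent gain or loss versus DMSO.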
# [14] = ATG_Ets_CIS: Attagene CIS-FACTORIAL HepG2 Assay for human Erythroblast Transformation Specific (ETS) (AID 2282941); settings: HepG2 ETS cis-reporter transcription, actives raise or lower the signal
# In short: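 HepG2 cells transiently transfected with cis-promoter reporter transcription units were dosed for 24 h; reporter mRNA was measured by RT-PCR, 6-FAM primer extension, HpaI digestion and capillary electrophoresis, with bidirectional fitting against DMSO baseline.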
# [15] = target: Hepatocyte nuclear factor 3-beta (Homo sapiens) (UniProt Q9Y261); test: ATG_FoxA2_CIS: Attagene CIS-FACTORIAL HepG2 Assay for human Forkhead box A2 (FOXA2) (AID 2282942); settings: HepG2 cis-reporter transcription factor activity, 24 h; actives raise or lower the signal
# Sequence of Hepatocyte nuclear factor 3-beta (Homo sapiens) (Q9Y261 whole entry, looked up): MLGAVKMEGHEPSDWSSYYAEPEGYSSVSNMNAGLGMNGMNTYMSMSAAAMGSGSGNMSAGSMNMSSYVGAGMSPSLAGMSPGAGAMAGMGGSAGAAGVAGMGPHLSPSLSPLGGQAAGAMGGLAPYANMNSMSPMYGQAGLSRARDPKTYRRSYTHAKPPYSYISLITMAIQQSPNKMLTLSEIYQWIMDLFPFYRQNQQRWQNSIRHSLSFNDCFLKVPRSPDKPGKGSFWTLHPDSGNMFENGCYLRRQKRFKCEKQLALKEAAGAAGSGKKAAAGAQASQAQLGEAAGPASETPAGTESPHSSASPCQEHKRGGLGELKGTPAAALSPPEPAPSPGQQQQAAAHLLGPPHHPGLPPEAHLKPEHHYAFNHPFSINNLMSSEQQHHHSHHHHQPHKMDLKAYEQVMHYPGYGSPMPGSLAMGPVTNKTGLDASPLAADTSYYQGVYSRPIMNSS
# In short: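 Measured: reporter mRNA induction or loss in HepG2 transiently carrying multiple cis-regulated reporter units, 24 h after dosing. Quantified by RT-PCR plus capillary electrophoresis, normalised to DMSO.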
# [16] = ATG_FoxO_CIS: Attagene CIS-FACTORIAL HepG2 Assay for human Forkhead box O (FoxO) (AID 2282943); settings: HepG2 Attagene cis-reporter, FoxO element, mRNA; actives raise or lower the signal
# In short: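 Endogenous transcription factor activity read from multiplexed cis-promoter reporter transcripts in transiently transfected HepG2, 24 h after dosing. Reporter RNA measured via RT-PCR plus capillary electrophoresis of FAM-labeled products; gain or loss relative to DMSO.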
# [17] = ATG_GATA_CIS: Attagene CIS-FACTORIAL HepG2 Assay for human GATA Binding Protein (AID 2282944); settings: HepG2 GATA cis-element reporter, Attagene multiplex mRNA; actives raise or lower the signal
# In short: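 DMSO serves as negative control and baseline for bidirectional fitting of reporter mRNA changes. HepG2 cells bearing transiently transfected cis-promoter reporters were exposed 24 h; transcripts detected via RT-PCR and capillary electrophoresis.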
# [18] = ATG_GLI_CIS: Attagene CIS-FACTORIAL HepG2 Assay for human Zinc Finger Protein GLI1 (AID 2282945); settings: HepG2, Attagene cis-factorial reporter mRNA, GLI element; actives raise or lower the signal
# In short: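 Bidirectional curve fits relative to DMSO, using reporter mRNA levels from RT-PCR plus capillary electrophoresis. Cells were HepG2 transiently carrying cis-regulated reporter constructs, harvested 24 h after dosing.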
smiles,measurement,setting,value
CCCC1CCC(=O)O1 (stereo unspecified),outcome,[1],inactive
same,outcome,[2],inactive
same,outcome,[3],inactive
same,outcome,[4],inactive
same,AC50,[5],10.2 µM (active)
same,outcome,[6],inactive
same,outcome,[7],inactive
same,outcome,[8],inactive
same,outcome,[9],inactive
same,outcome,[10],inactive
same,outcome,[11],inactive
same,outcome,[12],inactive
same,outcome,[13],inactive
same,outcome,[14],inactive
same,outcome,[15],inactive
same,outcome,[16],inactive
same,outcome,[17],inactive
same,outcome,[18],inactive
CC1CCC2CC1C2(C)C (stereo unspecified),outcome,[1],inactive
same,outcome,[2],inactive
same,outcome,[3],inactive
same,outcome,[4],inactive
same,outcome,[5],inactive
same,outcome,[6],inactive
same,outcome,[7],inactive
same,outcome,[8],inactive
same,outcome,[9],inactive
same,outcome,[10],inactive
same,outcome,[11],inactive
same,outcome,[12],inactive
same,outcome,[13],inactive
same,outcome,[14],inactive
same,outcome,[15],inactive
same,outcome,[16],inactive
same,outcome,[18],inactive
Nc1cc([N+](=O)[O-])ccc1Cl,outcome,[1],inactive
same,outcome,[2],inactive
same,outcome,[3],inactive
same,outcome,[4],inactive
same,AC50,[5],20.2 µM (active)
same,outcome,[6],inactive
same,outcome,[7],inactive
same,outcome,[8],inactive
same,outcome,[9],inactive
same,outcome,[10],inactive
same,outcome,[11],inactive
same,outcome,[12],inactive
same,outcome,[13],inactive
same,outcome,[14],inactive
same,outcome,[15],inactive
same,outcome,[16],inactive
same,outcome,[18],inactive
C=CCOC(=O)CCC1CCCCC1,outcome,[1],inactive
same,outcome,[2],inactive
same,outcome,[3],inactive
same,outcome,[4],inactive
same,outcome,[5],inactive
same,outcome,[6],inactive
same,outcome,[7],inactive
same,outcome,[8],inactive
same,outcome,[9],inactive
same,outcome,[10],inactive
same,outcome,[11],inactive
same,outcome,[12],inactive
same,outcome,[13],inactive
same,outcome,[14],inactive
same,outcome,[15],inactive
same,outcome,[16],inactive
same,outcome,[17],inactive
same,outcome,[18],inactive
C=CC(=O)OCCn1c(=O)n(CCOC(=O)C=C)c(=O)n(CCOC(=O)C=C)c1=O,outcome,[1],inactive
same,outcome,[2],inactive
same,AC50,[3],9.12 µM (active)
same,AC50,[4],16.5 µM (active)
same,AC50,[5],3.42 µM (active)
same,AC50,[6],53.6 µM (active)
same,AC50,[7],20 µM (active)
same,outcome,[8],inactive
same,outcome,[9],inactive
same,AC50,[10],18.9 µM (active)
same,outcome,[11],inactive
same,AC50,[12],11.2 µM (active)
same,outcome,[13],inactive
same,outcome,[14],inactive
same,AC50,[15],52.4 µM (active)
same,outcome,[16],inactive
same,outcome,[17],inactive
same,outcome,[18],inactive
C=C(C)C(=O)NCCCN(C)C,outcome,[1],inactive
same,outcome,[2],inactive
same,outcome,[3],inactive
same,outcome,[4],inactive
same,outcome,[5],inactive
same,outcome,[6],inactive
same,outcome,[7],inactive
same,outcome,[8],inactive
same,outcome,[9],inactive
same,outcome,[10],inactive
same,outcome,[11],inactive
same,outcome,[12],inactive
same,outcome,[13],inactive
same,outcome,[14],inactive
same,outcome,[15],inactive
same,outcome,[16],inactive
same,outcome,[18],inactive
N#Cc1nc(Cl)c(Cl)c(Cl)c1Cl,outcome,[1],inactive
same,AC50,[2],6.82 µM (active)
same,AC50,[3],7.02 µM (active)
same,AC50,[4],3.14 µM (active)
same,outcome,[5],inactive
same,AC50,[6],6.02 µM (active)
same,AC50,[7],4.74 µM (active)
same,AC50,[8],5.89 µM (active)
same,outcome,[9],inactive
same,AC50,[10],5.53 µM (active)
same,outcome,[11],inactive
same,AC50,[12],4.56 µM (active)
same,outcome,[13],inactive
same,AC50,[14],2.25 µM (active)
same,AC50,[15],6.82 µM (active)
same,AC50,[16],5.92 µM (active)
same,AC50,[17],3.71 µM (active)
same,AC50,[18],5.39 µM (active)
O=C1NC(=O)c2ccccc21,outcome,[1],inactive
same,outcome,[2],inactive
same,outcome,[3],inactive
same,outcome,[4],inactive
same,outcome,[5],inactive
same,outcome,[6],inactive
same,outcome,[7],inactive
same,outcome,[8],inactive
same,outcome,[9],inactive
same,outcome,[10],inactive
same,outcome,[11],inactive
same,outcome,[12],inactive
same,outcome,[13],inactive
same,outcome,[14],inactive
same,outcome,[15],inactive
same,outcome,[16],inactive
same,outcome,[17],inactive
same,outcome,[18],inactive

# Source: PubChem BioAssay (EPA / NIEHS)
